# ChEMBL document CHEMBL3988442, “University of Dundee, Small-Polar-MMV Screening Library” (2021)
# For part of these data: Measured potencies and affinities stand elsewhere.
# Experiments:
# Parameters in all cases: scale not given: direction of the effect not stated beside the values
# [1] = molecular target: Protein translocase subunit SecA (Escherichia coli (strain K12)) (UniProt P10408); test: Assay to Identify E. coli SecA ATPase Inhibitors; format: functional; settings: 30 µM
# [2] = molecular target: T1, Ubiquitin-activating enzyme e1, putative (Leishmania donovani (strain BPK282A1)) (UniProt E9BSI1); test: Leishmania donovani Ubiquitin Activating Enzyme (LdE1); format: functional; settings: 30 µM
# T1 sequence (whole entry): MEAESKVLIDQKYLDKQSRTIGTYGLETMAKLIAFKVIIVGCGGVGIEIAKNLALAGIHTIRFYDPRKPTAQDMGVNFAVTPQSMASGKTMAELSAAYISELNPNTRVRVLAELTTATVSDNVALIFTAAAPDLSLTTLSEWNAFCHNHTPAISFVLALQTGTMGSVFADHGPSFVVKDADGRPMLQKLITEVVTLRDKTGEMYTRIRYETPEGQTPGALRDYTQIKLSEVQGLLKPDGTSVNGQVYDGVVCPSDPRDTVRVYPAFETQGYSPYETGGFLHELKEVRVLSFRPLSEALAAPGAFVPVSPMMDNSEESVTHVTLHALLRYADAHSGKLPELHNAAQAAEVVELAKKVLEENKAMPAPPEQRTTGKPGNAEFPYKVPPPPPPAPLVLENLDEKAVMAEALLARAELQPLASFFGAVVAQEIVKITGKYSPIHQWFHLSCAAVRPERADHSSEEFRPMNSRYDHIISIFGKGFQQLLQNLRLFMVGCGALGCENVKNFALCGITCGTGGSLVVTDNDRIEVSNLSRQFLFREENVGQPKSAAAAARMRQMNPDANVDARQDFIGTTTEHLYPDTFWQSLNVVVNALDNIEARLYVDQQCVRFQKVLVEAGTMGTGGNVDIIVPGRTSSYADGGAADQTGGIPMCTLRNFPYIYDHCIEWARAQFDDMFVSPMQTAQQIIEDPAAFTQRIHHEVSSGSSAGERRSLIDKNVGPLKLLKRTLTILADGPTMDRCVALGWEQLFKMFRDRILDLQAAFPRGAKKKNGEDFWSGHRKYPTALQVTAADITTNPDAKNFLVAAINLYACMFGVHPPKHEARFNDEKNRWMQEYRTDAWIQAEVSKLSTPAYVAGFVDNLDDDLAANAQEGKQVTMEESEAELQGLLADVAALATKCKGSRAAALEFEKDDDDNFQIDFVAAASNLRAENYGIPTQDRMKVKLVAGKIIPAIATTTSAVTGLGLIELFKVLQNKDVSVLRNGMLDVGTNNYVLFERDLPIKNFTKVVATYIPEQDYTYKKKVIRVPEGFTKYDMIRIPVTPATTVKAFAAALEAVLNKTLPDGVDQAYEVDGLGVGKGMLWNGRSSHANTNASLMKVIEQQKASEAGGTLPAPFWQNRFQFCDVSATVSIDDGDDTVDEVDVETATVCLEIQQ
# [3] = molecular target: AMP-activated protein kinase, AMPK (Homo sapiens) (UniProt P54646+O43741+P54619+Q9UGJ0+Q9Y478+Q13131+Q9UGI9); test: AMP-dependent Kinase enzyme assay. An in vitro enzyme assay that detects ADP turnover that is directly proportional to AMPK activity. This uses naive AMPK that is activated during the assay with MK-8722; format: functional; settings: 30 µM
# [4] = molecular target: Sialic acid-binding Ig-like lectin 9 (Homo sapiens) (UniProt Q9Y336); test: Hs-Siglec9 ALPHAscreen SOP 20170721; settings: 10 µM
# Sialic acid-binding Ig-like lectin 9 (Homo sapiens), sequence (Q9Y336 whole entry): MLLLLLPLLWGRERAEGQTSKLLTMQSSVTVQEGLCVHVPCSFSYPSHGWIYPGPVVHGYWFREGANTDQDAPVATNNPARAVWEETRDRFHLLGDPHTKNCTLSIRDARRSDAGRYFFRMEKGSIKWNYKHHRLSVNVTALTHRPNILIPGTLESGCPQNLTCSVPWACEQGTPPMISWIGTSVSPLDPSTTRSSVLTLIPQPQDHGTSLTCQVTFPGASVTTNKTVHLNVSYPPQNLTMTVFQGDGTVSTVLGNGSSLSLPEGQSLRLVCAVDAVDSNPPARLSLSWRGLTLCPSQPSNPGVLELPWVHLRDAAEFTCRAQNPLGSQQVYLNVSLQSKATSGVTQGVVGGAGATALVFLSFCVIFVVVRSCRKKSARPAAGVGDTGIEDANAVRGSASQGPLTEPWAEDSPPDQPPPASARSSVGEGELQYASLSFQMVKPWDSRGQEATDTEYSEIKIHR
# Trypanosoma cruzi = test: Trypanosoma cruzi phosphomannomutase and mannose-1-phosphate guanylyltransferase assay; format: functional; settings: 10 µM
# [5] = molecular target: T2, Arginase-2, mitochondrial (Homo sapiens) (UniProt P78540); test: in vitro enzyme assay to detect the production of urea directly proportional to the activity of Arginase II; format: functional; settings: 33.3 µM; also: in the data most compounds retested in dose-response had high values
# T2 sequence (whole entry): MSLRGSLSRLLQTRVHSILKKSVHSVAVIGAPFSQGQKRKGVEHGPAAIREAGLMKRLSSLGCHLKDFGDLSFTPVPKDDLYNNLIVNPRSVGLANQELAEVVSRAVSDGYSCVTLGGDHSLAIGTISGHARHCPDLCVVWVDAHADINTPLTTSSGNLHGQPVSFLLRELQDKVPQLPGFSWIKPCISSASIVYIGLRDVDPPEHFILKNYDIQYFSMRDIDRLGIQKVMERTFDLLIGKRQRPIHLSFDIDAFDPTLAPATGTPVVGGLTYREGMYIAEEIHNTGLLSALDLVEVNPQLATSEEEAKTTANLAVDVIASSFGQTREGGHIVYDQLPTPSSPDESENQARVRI
# [6] = molecular target: T3, Proteasome subunit beta (Trypanosoma cruzi) (UniProt O96673); test: Trypanosoma cruzi proteasome chymotrypsin-like activity (TcProtChymo) assay.; also: in the data most compounds retested in dose-response had high values; format: functional; settings: 9.37 µM
# T3 sequence (whole entry): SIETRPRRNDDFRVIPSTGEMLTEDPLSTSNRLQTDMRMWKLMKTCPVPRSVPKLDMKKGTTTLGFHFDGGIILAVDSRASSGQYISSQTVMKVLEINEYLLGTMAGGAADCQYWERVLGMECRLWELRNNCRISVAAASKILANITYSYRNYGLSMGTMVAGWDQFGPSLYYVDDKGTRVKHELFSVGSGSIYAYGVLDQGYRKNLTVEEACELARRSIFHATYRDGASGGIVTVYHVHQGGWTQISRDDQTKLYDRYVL
# Homo sapiens = species: Homo sapiens; test: To identify inhibition of the IFN signalling (Jak-Stat) pathway via expression of an eGFP reporter gene under the control of an IFN-stimulated response element (ISRE) containing MxA promoter.; format: functional; settings: 30 µM
# [7] = molecular target: T4, Tyrosyl-tRNA synthetase, putative (Trypanosoma cruzi (strain CL Brener)) (UniProt Q4DSP6); test: Trypanosoma cruzi tyrosyl tRNA synthetase (TcYRS) _High Tyrosine SOP; format: functional; settings: 30 µM; also: in the data most compounds retested in dose-response had high values
# T4 sequence (whole entry): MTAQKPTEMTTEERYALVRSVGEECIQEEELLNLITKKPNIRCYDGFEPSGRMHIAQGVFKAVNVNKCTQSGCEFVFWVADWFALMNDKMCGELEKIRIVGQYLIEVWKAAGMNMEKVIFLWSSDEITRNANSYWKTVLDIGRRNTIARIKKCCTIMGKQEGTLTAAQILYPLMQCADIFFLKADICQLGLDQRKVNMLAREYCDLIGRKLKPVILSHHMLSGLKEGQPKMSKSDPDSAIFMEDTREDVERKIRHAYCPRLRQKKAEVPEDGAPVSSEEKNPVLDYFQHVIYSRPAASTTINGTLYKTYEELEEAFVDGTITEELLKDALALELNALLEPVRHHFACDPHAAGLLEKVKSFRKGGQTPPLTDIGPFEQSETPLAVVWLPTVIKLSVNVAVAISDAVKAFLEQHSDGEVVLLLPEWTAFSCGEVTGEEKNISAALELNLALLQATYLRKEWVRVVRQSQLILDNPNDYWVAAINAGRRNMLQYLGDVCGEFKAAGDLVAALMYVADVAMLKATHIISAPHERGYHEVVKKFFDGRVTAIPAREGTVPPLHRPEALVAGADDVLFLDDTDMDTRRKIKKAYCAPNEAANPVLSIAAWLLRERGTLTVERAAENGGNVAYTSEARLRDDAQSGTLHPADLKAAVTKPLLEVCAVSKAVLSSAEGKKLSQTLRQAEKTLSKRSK
# [8] = molecular target: T4, Tyrosyl-tRNA synthetase, putative (Trypanosoma cruzi (strain CL Brener)); test: Trypanosoma cruzi tyrosyl tRNA synthetase (TcYRS) SOP; format: functional; settings: 30 µM
# [9] = molecular target: Chromo domain-containing protein 1 (Saccharomyces cerevisiae (strain ATCC 204508 / S288c) (Baker's yeast)) (UniProt P32657); test: ScCHD-1 Enzyme Inhibition Assay; format: functional; settings: 30 µM; also: in the data most compounds retested in dose-response had high values
# Chromo domain-containing protein 1 (Saccharomyces cerevisiae (strain ATCC 204508 / S288c) (Baker's yeast)), sequence (P32657 whole entry, the tested form may be a part): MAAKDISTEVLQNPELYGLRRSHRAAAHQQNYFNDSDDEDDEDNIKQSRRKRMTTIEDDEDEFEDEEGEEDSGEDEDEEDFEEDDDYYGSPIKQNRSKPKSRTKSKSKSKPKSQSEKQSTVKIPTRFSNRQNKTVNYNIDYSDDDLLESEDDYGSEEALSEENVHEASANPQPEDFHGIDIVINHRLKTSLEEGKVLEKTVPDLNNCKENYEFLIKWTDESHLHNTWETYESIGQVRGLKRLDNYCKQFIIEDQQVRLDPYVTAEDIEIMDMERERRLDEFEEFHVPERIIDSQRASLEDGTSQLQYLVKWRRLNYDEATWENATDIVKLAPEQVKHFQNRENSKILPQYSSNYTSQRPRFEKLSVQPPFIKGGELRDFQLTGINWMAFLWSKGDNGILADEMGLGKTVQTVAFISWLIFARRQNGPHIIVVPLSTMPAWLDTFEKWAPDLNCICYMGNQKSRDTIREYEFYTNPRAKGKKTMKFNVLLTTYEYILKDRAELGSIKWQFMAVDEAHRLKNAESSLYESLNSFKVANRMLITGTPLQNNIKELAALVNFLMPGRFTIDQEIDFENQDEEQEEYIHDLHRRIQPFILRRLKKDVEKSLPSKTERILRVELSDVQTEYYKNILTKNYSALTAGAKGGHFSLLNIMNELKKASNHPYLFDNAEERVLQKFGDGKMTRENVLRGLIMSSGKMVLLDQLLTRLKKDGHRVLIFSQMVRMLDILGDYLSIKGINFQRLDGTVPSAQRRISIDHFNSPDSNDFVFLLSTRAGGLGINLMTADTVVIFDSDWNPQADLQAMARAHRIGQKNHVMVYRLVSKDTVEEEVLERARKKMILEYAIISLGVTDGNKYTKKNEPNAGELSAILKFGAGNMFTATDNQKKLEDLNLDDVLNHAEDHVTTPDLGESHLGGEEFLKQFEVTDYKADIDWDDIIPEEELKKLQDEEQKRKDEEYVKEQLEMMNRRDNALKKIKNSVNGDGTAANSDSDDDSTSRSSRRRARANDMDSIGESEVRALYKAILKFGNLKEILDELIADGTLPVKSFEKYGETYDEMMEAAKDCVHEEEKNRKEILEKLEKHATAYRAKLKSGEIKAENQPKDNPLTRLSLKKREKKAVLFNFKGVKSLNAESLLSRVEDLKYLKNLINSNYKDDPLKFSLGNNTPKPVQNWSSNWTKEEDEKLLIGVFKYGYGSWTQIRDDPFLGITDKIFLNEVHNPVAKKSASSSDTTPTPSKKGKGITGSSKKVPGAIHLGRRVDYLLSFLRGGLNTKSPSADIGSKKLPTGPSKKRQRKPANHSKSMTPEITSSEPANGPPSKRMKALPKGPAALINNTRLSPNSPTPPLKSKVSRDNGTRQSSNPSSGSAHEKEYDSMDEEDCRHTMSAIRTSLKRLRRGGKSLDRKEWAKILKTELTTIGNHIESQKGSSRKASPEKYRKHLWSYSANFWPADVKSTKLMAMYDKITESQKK
# Protein translocase subunit SecA (Escherichia coli (strain K12)), sequence (P10408 whole entry): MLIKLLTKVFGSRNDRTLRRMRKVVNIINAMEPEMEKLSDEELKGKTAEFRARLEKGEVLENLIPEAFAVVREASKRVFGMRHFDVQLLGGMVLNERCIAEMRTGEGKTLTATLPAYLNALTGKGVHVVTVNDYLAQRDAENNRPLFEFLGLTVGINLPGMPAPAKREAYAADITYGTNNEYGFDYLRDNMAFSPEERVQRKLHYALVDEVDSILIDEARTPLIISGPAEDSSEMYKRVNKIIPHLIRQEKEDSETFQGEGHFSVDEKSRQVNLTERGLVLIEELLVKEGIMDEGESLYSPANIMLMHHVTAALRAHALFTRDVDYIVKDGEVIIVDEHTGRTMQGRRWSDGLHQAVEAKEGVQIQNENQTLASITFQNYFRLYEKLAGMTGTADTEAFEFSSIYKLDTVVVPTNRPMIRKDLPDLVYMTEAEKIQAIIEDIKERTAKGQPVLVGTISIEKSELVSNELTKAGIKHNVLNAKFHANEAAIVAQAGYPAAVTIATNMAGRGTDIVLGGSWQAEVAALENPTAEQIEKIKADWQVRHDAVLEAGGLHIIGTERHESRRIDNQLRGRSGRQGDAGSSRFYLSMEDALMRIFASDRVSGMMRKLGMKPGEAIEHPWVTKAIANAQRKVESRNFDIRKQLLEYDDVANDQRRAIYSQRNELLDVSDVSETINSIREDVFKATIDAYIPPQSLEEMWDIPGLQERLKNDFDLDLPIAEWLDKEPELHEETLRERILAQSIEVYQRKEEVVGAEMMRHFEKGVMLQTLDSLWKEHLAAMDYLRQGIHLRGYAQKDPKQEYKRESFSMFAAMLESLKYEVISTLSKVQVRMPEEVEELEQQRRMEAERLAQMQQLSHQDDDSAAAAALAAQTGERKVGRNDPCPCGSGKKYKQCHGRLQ
SMILES,Percent Effect [1] [%],Percent Effect [2] [%],Percent Effect [3] [%],Percent Effect [4] [%],Percent Effect (Trypanosoma cruzi) [%],Percent Effect [5] [%],Percent Effect [6] [%],Percent Effect (Homo sapiens) [%],Percent Effect [7] [%],Percent Effect [8] [%],Percent Effect [9] [%]
CCOCCNc1nc(C2CCCC2)nc2c1cnn2C,-4.35,2.74,6.03,-4.4,0.588,2.73,1.6,17.1,1.07,5,2.02
COCCN(Cc1ccoc1)C(=O)c1cccnc1SC,-1.15,5.2,9.17,2.43,-4.24,7.1,1.04,1.32,3.17,6.41,-5.39
CS(=O)(=O)N1CCOCC2(CCN(C(=O)c3cccnc3)CC2)C1,0.0699,2.74,2.01,-0.0941,2.78,4.79,9.33,-18.8,0,3.7,-3.11
Cc1cc(CN(C)C2CCCN(Cc3noc(C4CC4)n3)C2)no1 (stereo unspecified),-2.13,15.8,-10.8,-8.06,-9.62,-1.8,12.4,15.9,1.48,3.7,-9.14
COc1ccc2c(ccn2CCC(=O)O)c1,-6.14,4,-3.9,-8.49,-8.45,-7.22,6.1,21.8,3.17,-5.13,-7.85
Cc1cnc2c(S(=O)(=O)NCC3CCN(C4CC4)C3)cccc2c1 (stereo unspecified),-4.76,-2.63,-3.93,-5.34,5.32,-3.6,-7.53,-27.5,11.3,6.17,6.25
COc1ccc(CS(=O)(=O)CC(=O)NCc2ccccc2F)cc1F,-3.22,7.89,5.57,-2.07,-2.63,8.28,17.2,-0.495,4.25,5.2,-2.98
CN(C)C(=O)CN1CCC2(CCN(Cc3nccs3)CC2)C1=O,-0.585,10.7,0.545,-5.07,-9.46,-60.4,12.5,13.1,-12.5,5,-7.73
CC(C)C1CN(c2ncc(F)cn2)CCC(=O)N1Cc1ccc(F)cc1 (stereo unspecified),-2.05,12.5,-4.48,14.3,6.51,8.83,13.3,-7.42,9.47,15.4,-4.54
CC(Cn1cccn1)NC(=O)Nc1nnc(C2CC2)s1 (stereo unspecified),-8.16,13,2.37,7.36,1.12,-0.356,-0.845,10.7,7.77,12.2,-5.78
O=C1CC(c2cccnc2)c2c(c(C(=O)O)cn2-c2ccccc2)N1 (stereo unspecified),-3.57,6.67,-32.4,-0.792,-3.14,6.16,14.6,11.4,3.17,10.3,-8.81
CC(NC(=O)NCCCn1cncn1)c1ccc2c(c1)OCCO2 (stereo unspecified),-1.3,18.9,-2.43,0.133,-3.81,-1.66,14.2,6.17,2.97,15.8,-2.48
Cc1noc(C(C)C)c1C(=O)N1CCOCC1CC(=O)c1ccco1 (stereo unspecified),-0.641,0,17.2,-3.82,0.487,1.18,7.38,-20.2,-2.13,-7.79,-0.46
COC(=O)CNC(=O)CSCc1nc(O)c2c(C)c(C)sc2n1,-1.31,-6.67,14.7,4.89,-3.93,3.7,9.8,-3.69,3.17,0,-4.91
Cn1cccc1C(=O)N1CCN(CC2CC2)c2ncccc2C1,-6.82,10.7,-5.74,2.72,2.7,-56.8,7.18,3.32,1.04,10,-4.08
Cc1ccc(C(=O)N(C)Cc2cc(Br)cs2)c(=O)[nH]1,1.09,7.89,5.18,-2.8,-3.8,-3.55,23.3,0.327,5.32,7.79,-3.78
COCC(=O)N1CCC[C@]2(C(=O)N(C)C)CN(c3ccccn3)C[C@@H]2C1,-2.73,5.33,-3.72,0.562,5.02,-50.4,16.2,-8.04,6.25,5,-8.42
O=C(NCC1(CO)CC1)c1cccc2ccccc12,-5.68,2.74,20.9,-5.02,-4.9,-0.455,10.7,0.244,6.45,2.5,-1.94
O=C(N1CCOCC1)[C@@]12CCO[C@@H]1CCN(CC1CCCCC1)C2,-4.88,-1.33,2.35,-2.81,-5.3,-10,7.58,12.3,-3.17,-10.3,-2.92
O=C(CCc1cccs1)N1CCC(N2CCNC2=O)CC1,-2.57,23.4,-4.07,-12.7,3.23,-1.05,18.5,-5.88,7.62,25.9,-19.5
CNS(=O)(=O)Cc1ccc(CNC(=O)c2ccc(C)[nH]c2=O)cc1,-4.48,28.6,-2.88,7.58,6.37,-1.07,5.91,-2.15,10.7,26.8,-6.56
